# Results published in PubChem BioAssay AID449762 (Southern Research Specialized Biocontainment Screening …, 2010).
# About 1,900 (0.58%) of roughly 330,000 compounds were called active. About 4% were inconclusive and are not listed. No stated cut-off is given here; in the data, inconclusive means inhibition above about 70% without an active follow-up result; inactive means below that. The list is a sample of the results. Measured potencies and affinities stand elsewhere.
# Test: M. tuberculosis growth inhibition, HTS (AID 449762);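 further: bacterial growth assessed after seven days of incubation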
# Settings: M. tuberculosis H37Rv growth inhibition, 7H9 media; at 25 µM; hits give high values
row,Compound,inhibition
1,CCCn1c(N)cc(=O)n(CCC)c1=O,8.69% (inactive)
2,Clc1ccccc1CN1CCN(c2ccccc2Cl)CC1,-2.43% (inactive)
3,COc1cccc(-c2cc3nc4c(c(N5CCC6(CC5)OCCO6)n3n2)CCCC4)c1,12.8% (inactive)
4,c1coc(CNc2c3c(nc4ncnn24)CCCC3)c1,-6.82% (inactive)
5,Clc1cccc(-c2cc3nc4c(c(N5CCOCC5)n3n2)CCCC4)c1,58.9% (inactive)
6,CN(C)CCCNc1c2c(nc3cc(-c4cccc(F)c4)nn13)CCC2,1.49% (inactive)
7,C(=NCCCN1CCOCC1)c1ccc2c(c1)OCO2,-12.4% (inactive)
8,COc1cc(NC(=O)C23CC4CC(C2)CC(n2nnc(C)n2)(C4)C3)c(OC)cc1Cl,2.98% (inactive)
9,COc1cc2cc(C(c3nnnn3C3CCCC3)N3CCc4ccccc43)c(=O)[nH]c2cc1OC (configuration not stated),0.64% (inactive)
10,CCC(C)(C)n1nnnc1C(c1cc2cc(OC)ccc2[nH]c1=O)N1CCc2ccccc21 (configuration not stated),64.6% (inactive)
11,COc1ccc(CN2CCCC(C(=O)c3cccc(OC(C)C)c3)C2)cc1Cn1cccn1 (configuration not stated),-6.67% (inactive)
12,COc1ccc(CN2CCCC(C(=O)c3ccc(Cl)cc3)C2)cc1Cn1cccn1 (configuration not stated),-5.07% (inactive)
13,CCCNC1=C(C)C(=O)C2=C(C1=O)C(COC(N)=O)[C@]1(OC)C3NC3CN21 (some centres not stated),-1.51% (inactive)
14,COC12C(COC(N)=O)C3=C(C(=O)C(C)=C(N)C3=O)N1CC1C2N1C (configuration not stated),100% (inactive)
15,CC(=O)N1CCN(c2ccc(NC(=S)NC(=O)/C=C/c3ccccc3)cc2)CC1,1.44% (inactive)
16,COC(=O)c1cc(N=Cc2c(O)c3ccccc3oc2=O)cc(C(=O)OC)c1,-16.3% (inactive)
17,CCOC(=O)c1ccc(N=Cc2nc(-c3ccccc3)oc2OC(C)=O)cc1,39.2% (inactive)
18,Cn1c(/C=N/O)nc2ccccc21,-1.93% (inactive)
19,CCOC(=O)c1ccccc1N=Cc1c(O)c2ccccc2oc1=O,5.1% (inactive)
20,COc1ccc(C(O)c2ncc(C(F)(F)F)cc2Cl)cc1 (configuration not stated),12.8% (inactive)
21,Cc1cc(C(=O)N/N=C2\CC(=O)CC(C)(C)C2)c2ccccc2n1,5.98% (inactive)
22,COCCn1c(NCc2ccc(C)cc2)nc2c1c(=O)[nH]c(=O)n2C,2.2% (inactive)
23,COc1cccc(NC(=O)C2CCCO2)c1 (configuration not stated),0.33% (inactive)
24,CC(C)CC1Nc2ccc(C(=O)NCCCN3CCOCC3)cc2NC1=O (configuration not stated),7.57% (inactive)
25,N#Cc1c(-c2ccc(Cl)cc2)ccn2nc(CCC(=O)O)nc12,0.53% (inactive)

row,Compound,inhibition
1,CCc1nc2c(C#N)c(-c3ccc(Cl)cc3)ccn2n1,-11.1% (inactive)
2,O=C(COC(=O)CNC(=O)c1cccc(OC(F)F)c1)NCc1ccc2c(c1)OCO2,7.07% (inactive)
3,Cc1ccc(NC(=O)c2cccc(-n3cnnn3)c2)cc1Cl,4.03% (inactive)
4,CCN1CC(CN(C)Cc2nc(Cc3ccccc3)no2)CC1=O (configuration not stated),3.14% (inactive)
5,O=C1c2ccccc2S(=O)(=O)c2cc(C(=O)N3CCN(c4ccccc4)CC3)ccc21,4.82% (inactive)
6,O=C1c2ccccc2S(=O)(=O)c2cc(C(=O)N3CCN(c4ccc(Cl)cn4)CC3)ccc21,14% (inactive)
7,O=C(OCC(=O)N1CCCc2ccccc21)c1cccnc1Cl,0.07% (inactive)
8,COC(=O)N/N=C/c1ccccc1,-2.71% (inactive)
9,COC(=O)N/N=C/c1ccccc1Cl,-1.15% (inactive)
10,COc1ccc(NC(=O)CSc2ccccc2)cc1S(=O)(=O)N1CCOCC1,9.25% (inactive)
11,CC(Nc1cc(N2CCN(C(=O)C(C)(C)C)CC2)ccc1[N+](=O)[O-])c1ccccc1 (configuration not stated),6.58% (inactive)
12,CCCCc1nnc(NC(=O)c2ccc(N3CCCC3=O)cc2)s1,0.88% (inactive)
13,Cc1cc(NCCO)nc(-n2nc(C)cc2C)n1,1.56% (inactive)
14,CCOc1ccc(Nc2cc(C)nc(N3CCOCC3)n2)cc1,-6.87% (inactive)
15,Cc1occc1C(=O)Nc1nnc(C(F)(F)F)s1,-11.4% (inactive)
16,C#Cc1ccc2c(c1)COc1c3ccccc3nn1-2,26.7% (inactive)
17,C(#Cc1ccc2c(c1)COc1c3ccccc3nn1-2)c1ccccc1,-2.59% (inactive)
18,COc1ccc(C(CNC(=O)Nc2ccc(Cl)cc2)N2CCN(C)CC2)cc1 (configuration not stated),6.3% (inactive)
19,COc1cccc(NC(=O)[C@@H]2CCCN2C(=O)C2CCN(S(=O)(=O)c3ccc(C)cc3)CC2)c1,-6.02% (inactive)
20,CC(C)(C)Nc1nc(N2CCCC2)nc(N2CCCC2)n1,8.96% (inactive)
21,CCNc1nc(NC(C)(C)C)nc(N2CCCC2)n1,12.8% (inactive)
22,O=C(COc1ccccc1Br)c1ccc2c(c1)OCO2,-8.06% (inactive)
23,C/C(=N\NC(=S)Nc1cccc(C)c1)c1cc2ccccc2o1,67.2% (inactive)
24,CC/C(=N\NC(=S)Nc1cccc(C)c1)c1ccccc1,4.58% (inactive)
25,Cc1ccc2cc(C)c3nnc(SCC(=O)N4CCN(C(=O)c5ccco5)CC4)n3c2c1,-3.44% (inactive)

row,Compound,inhibition
1,COc1ccc(Cl)cc1NC(=O)CSc1nc(Nc2ccccc2)nc(N2CCOCC2)n1,-3.97% (inactive)
2,O=C(CSc1nc(Nc2ccccc2)nc(N2CCOCC2)n1)Nc1ccccc1Cl,-2.86% (inactive)
3,COc1ccccc1OCCNC(=O)C1CC(=O)N(Cc2ccc(C)cc2)C1 (configuration not stated),-0.95% (inactive)
4,Cc1csc(SCC(=O)NC(=O)NCc2ccccc2)n1,-2.35% (inactive)
5,O=C(NC(=S)Nc1ccc2oc(=O)ccc2c1)c1cccc(Cl)c1,5.43% (inactive)
6,CC(C)(C)N=C1NC(=NC(C)(C)C)c2ccccc21,1.58% (inactive)
7,Cc1cccc(NC(=O)CCc2ccc(C)o2)c1,-15.4% (inactive)
8,Cc1ccc(NC(=O)CCc2ccc(C)o2)cc1,23.4% (inactive)
9,CCOc1ccc(N(CC(=O)NC2CCCC2)C(=O)CCCC(=O)Nc2ccccn2)cc1,-1.21% (inactive)
10,CCc1cc(C(=O)NNC(=O)CCN2CCN(c3ccccc3)CC2)sc1C,-4.59% (inactive)
11,CCc1cc(C(=O)NCC2CCCO2)sc1C (configuration not stated),-1.92% (inactive)
12,CC(=O)NNC(=O)c1cc2c3ccccc3n(C)c2s1,-4.02% (inactive)
13,CCCNC(=O)c1cc2c3ccccc3n(C)c2s1,-14.8% (inactive)
14,C/C(=N/NS(=O)(=O)c1ccc(Br)cc1)c1c[nH]c2ccccc12,2.63% (inactive)
15,CCOc1ccc(CN2CCNC(=O)C2CC(=O)N(C)CC2CCOCC2)cc1 (configuration not stated),5.35% (inactive)
16,COc1cc(C(=O)NCC(=O)Nc2c(C)cccc2C)ccc1OCc1ccccc1,-1.77% (inactive)
17,COc1ccc(C(=O)N2CCC(n3nccc3NC(=O)C3CC3)CC2)cc1F,0.61% (inactive)
18,COc1cc(/C=C2/C(=N)N3N=C(CC(=O)N4CCOCC4)SC3=NC2=O)ccc1OCc1ccccc1F,0.04% (inactive)
19,Cc1ccc(S(=O)(=O)N(C)c2ccc(C(=O)N3CCC(C(N)=O)CC3)cc2)cc1,-5.27% (inactive)
20,CCOC(=O)N1CCN(C(=S)NC(=O)c2cccc(OC)c2)CC1,-0.27% (inactive)
21,O=C(O)CCCN1C(=O)c2cccc3cccc(c23)C1=O,-5.41% (inactive)
22,CN(C)CCCN1C(=O)c2cccc3cccc(c23)C1=O,-1.82% (inactive)
23,O=C1CCCC/C1=C/Nc1ccc2c(c1)OCO2,59.1% (inactive)
24,O=C1/C(=C/Nc2cccc([N+](=O)[O-])c2)CCc2ccccc21,2.58% (inactive)
25,Cc1cccc(C(=O)NCCc2csc(C)n2)c1,-0.44% (inactive)

row,Compound,inhibition
1,CCCCC(CC)C(=O)N1CCN(C(=O)c2ccco2)CC1 (configuration not stated),-4.92% (inactive)
2,CCc1nc(Nc2ccccc2OC)c2oc3ccccc3c2n1,2.96% (inactive)
3,COc1ccc(C(=O)NCc2nnc(SCC(=O)c3ccc(F)cc3)n2C)cc1OC,-0.94% (inactive)
4,CN(CC(=O)NCCc1ccc(F)cc1)Cc1ccccc1,-0.22% (inactive)
5,CNC1=C(N(C(C)=O)c2ccc(Br)cc2)C(=O)c2ccccc2C1=O,-2.3% (inactive)
6,CC(CCc1ccccc1)NC(=O)CN(C)Cc1ccc(F)cc1 (configuration not stated),0.05% (inactive)
7,CC(=O)N(C1=C(N)C(=O)c2ccccc2C1=O)c1ccccc1,-1.88% (inactive)
8,CC1CCCCC12NC(=O)N(CC(=O)OCc1ccc(Br)cc1)C2=O (configuration not stated),5.76% (inactive)
9,CN(C)S(=O)(=O)c1ccc(C(=O)NNC(=O)C2COc3ccccc3O2)cc1 (configuration not stated),2.93% (inactive)
10,O=C(O)c1cc(N/N=C/c2ccc(OCc3ccccc3)cc2)ccc1Cl,-0.4% (inactive)
11,CN(C(=O)CO/N=C/c1ccc(Cl)cc1)c1ccccc1,-0.18% (inactive)
12,COc1ccc(C=NOCC(=O)OCC(=O)Nc2ccc(OC)cc2)cc1,4.42% (inactive)
13,CC(C)Oc1ccc(/C(O)=C2/C(=O)C(=O)N(CCN(C)C)C2c2cccs2)cc1 (configuration not stated),4.08% (inactive)
14,CCCOc1ncnc2c1[nH]c1ccc(C)cc12,6.51% (inactive)
15,O=C(NCc1ccccn1)C(=O)Nc1nc(-c2ccccc2)cs1,55.8% (inactive)
16,O=C(NCc1ccccc1)C(=O)Nc1nc(C23CC4CC(CC(C4)C2)C3)cs1,1.12% (inactive)
17,COc1ccc(C)cc1NC(=O)C(NC(=O)c1cc(OC)c(OC)c(OC)c1)C(C)C (configuration not stated),0.19% (inactive)
18,S=C(NC1CCCCCC1)NC1CCCC1,1.4% (inactive)
19,COc1cc(OC)c(C(=O)NNC(=S)NC2CCCCC2)cc1OC,-2.47% (inactive)
20,CCOc1cccc2cc(C(=O)Nc3cc(C)on3)c(=O)oc12,3.23% (inactive)
21,CCOc1ccccc1C(=O)Nc1nccs1,-0.35% (inactive)
22,CCN(CC)c1ccc(NS(=O)(=O)c2cn(C)c(=O)n(C)c2=O)c(C)c1,-6.59% (inactive)
